In PubChem BioAssay AID731 (The Scripps Research Institute Molecular Screening Center, 2007):
Among all 200,000 compounds or so, about 520 (0.26%) were called active. Rule as the data show it: active = activation above about 23%; inactive = the rest. Shown is part of a subset that was picked to be rich in actives.

These molecules were tested against Peroxisome proliferator-activated receptor gamma (Homo sapiens) (UniProt P37231) (assay: PPARgamma agonists recruiting SRC-3 coactivator, primary screen, biochemical (AID 731;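 also: 0% = DMSO and 100% = reference agonist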)). Settings: biochemical PPARgamma/SRC-3 coactivator recruitment assay; at 8 µM; hits give high values.
Chain of Peroxisome proliferator-activated receptor gamma (Homo sapiens) (P37231 whole entry, looked up): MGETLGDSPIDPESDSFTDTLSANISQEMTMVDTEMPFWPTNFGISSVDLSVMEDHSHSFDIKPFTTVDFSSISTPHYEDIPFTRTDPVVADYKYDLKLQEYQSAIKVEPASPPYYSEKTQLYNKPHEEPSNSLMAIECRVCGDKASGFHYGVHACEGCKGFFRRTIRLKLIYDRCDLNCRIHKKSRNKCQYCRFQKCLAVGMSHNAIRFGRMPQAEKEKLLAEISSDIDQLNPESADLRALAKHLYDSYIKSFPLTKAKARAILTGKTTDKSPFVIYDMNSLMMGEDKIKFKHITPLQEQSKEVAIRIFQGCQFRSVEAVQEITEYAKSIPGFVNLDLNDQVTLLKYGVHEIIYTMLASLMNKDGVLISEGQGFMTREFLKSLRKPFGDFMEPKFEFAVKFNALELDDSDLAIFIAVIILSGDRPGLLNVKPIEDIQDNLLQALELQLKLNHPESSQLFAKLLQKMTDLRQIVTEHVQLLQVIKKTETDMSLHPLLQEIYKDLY
With `CC(OC(=O)CNS(=O)(=O)/C=C/c1ccccc1)C(=O)Nc1ccc(S(=O)(=O)N2CCCC2)cc1` (stereo not drawn) the activation was -1.83% (inactive).
In the case of `COC(=O)c1ccccc1SC1CC(=O)N(c2cccc(C)c2)C1=O` (stereo not drawn), the activation is reported as 33% (active).
`COc1cccc(NC(=O)CN(C)CC(=O)Nc2ccc3c(c2)CCC3)c1` was tested, and the activation was 0.47% (inactive).
In the case of `Cc1ccc(CN(C)CC(=O)Nc2cccc([N+](=O)[O-])c2)o1`, the activation is reported as -1.37% (inactive).
With `Cc1ccc(Cl)cc1NC(=O)C1CCN(S(C)(=O)=O)CC1` the activation was -1.48% (inactive).
With `CCOC(=O)c1c(C)nc2c(c1C)c(=O)oc1ccccc12` the activation was 15.5% (inactive).
`CCOc1ccc(NC(=O)CCC(=O)n2nc(C)cc2C)cc1` was tested, and the activation was 19.2% (inactive).
With `O=C1C2C3C=CC(C4CC34)C2C(=O)N1c1nccs1` (stereo not drawn) the activation was -3% (inactive).
In the case of `[O-][n+]1onc2c1CCc1[nH]c(-c3ccccc3)nc1-2`, the activation is reported as 0.76% (inactive).
`COc1ccc(OC)c(CNC(=O)c2cc(=O)[nH]c3ccc(S(=O)(=O)N4CCCC4)cc23)c1` was tested, and the activation was 1.02% (inactive).
For `NS(=O)(=O)c1cc(C(=O)NCCOc2ccccc2)c(Cl)cc1Cl`, the activation was -1.64% (inactive).
`Cc1ccc(-c2cc(C(=O)N/N=C/C=C/c3ccccc3)n[nH]2)o1` was tested, and the activation was -0.56% (inactive).
In the case of `CCc1cc(C(=O)OC)c(NC(=O)CC2Sc3ccc(C(F)(F)F)cc3NC2=O)s1` (stereo not drawn), the activation is reported as -4.95% (inactive).
For `Cc1ccc(NC(=O)OCc2cncs2)cc1`, the activation was 3.15% (inactive).
For `Cc1ccccc1NC(=O)C(C)c1ccc(-c2ccccc2)c(F)c1` (stereo not drawn), the activation was -1.23% (inactive).
With `CCC1(CC)NC(=O)N(CC(=O)OCC(=O)Nc2ccc(C(F)(F)F)cc2)C1=O` the activation was -5.07% (inactive).
With `COc1cc(NS(=O)(=O)c2ccc(NC(=O)CN3C(=O)c4ccccc4C3=O)cc2)ncn1` the activation was 4.24% (inactive).
`Cc1cc(C)cc(C(=O)N(CCc2ccccc2)C2=CC3CCC(C2)N3C)c1` (stereo not drawn) was tested, and the activation was 0.55% (inactive).
`CCOC(=O)c1sc(-c2cccc([N+](=O)[O-])c2)cc1N` was tested, and the activation was 10% (inactive).
`Cc1ccc(-c2nc(C)sc2CC(=O)O)cc1` was tested, and the activation was 1.18% (inactive).
With `COc1ccc2c(Cl)c(-c3nnco3)sc2c1` the activation was 33.2% (active).
`Cc1cc(C)nc(NC(=O)c2cccc([N+](=O)[O-])c2)c1` was tested, and the activation was 2.34% (inactive).
`CCOC(=O)C1CCN(C(=O)CSc2cc(=O)n(C)c3ccccc23)CC1` was tested, and the activation was 63.4% (active).
`N#Cc1c(-c2ccc(F)cc2)cc(C2CC2)nc1SCC(=O)c1cccs1` was tested, and the activation was -1.78% (inactive).
For `CNC(=S)N1N=C(c2ccccc2)CC1c1ccc(Br)cc1` (stereo not drawn), the activation was 34.4% (active).
For `O=C(Oc1ccccc1)Oc1ccc2c(c1)oc(=O)c1ccccc12`, the activation was 57.2% (active).
For `CC(=O)c1ccc(S(=O)(=O)N2CCN(c3nc4c(C)c(C)ccc4cc3C#N)CC2)cc1`, the activation was 56.6% (active).
`CCOc1ccc(NC(=O)CSc2ncnc3c2sc2ccccc23)cc1` was tested, and the activation was 23.1% (active).
In the case of `Cc1nc(N2CCOCC2)c2c(C)c(C(=O)Nc3ccc(C(F)(F)F)cc3)sc2n1`, the activation is reported as 6.42% (inactive).
For `COc1ccc(C2CC(c3ccccc3)=NN2C(=O)COC(=O)COc2ccccc2)cc1` (stereo not drawn), the activation was -0.96% (inactive).
In the case of `CCOc1ccc(CCNC(=O)CSc2cc(=O)n(C)c3ccc(Cl)cc23)cc1OCC`, the activation is reported as 10.2% (inactive).
With `CCCC(c1nnnn1C(C)(C)C)N1CCN(Cc2ccccc2)CC1` (stereo not drawn) the activation was 0.32% (inactive).
`Cc1ccn(CC(=O)N2N=C(C(F)F)CC2(O)C(F)F)n1` (stereo not drawn) was tested, and the activation was 3.61% (inactive).
